Test results published in PubChem BioAssay AID1159580 (chemical genetic matrix, 2015).
Several values for one entry are separate records, joined by “and”; a condition that tells them apart may be missing. Equal values may be shown once. Out of some 5,500 compounds screened, about 2,000 (36%) were called active. Not shown: some 18% with an inconclusive outcome. No stated cut-off is given here; in the data, active means normalized growth mostly below about 0.91 (no sharp cut-off); inconclusive means no clear call, values can overlap the other calls; inactive means mostly above about 0.92. This is one part of the list.

Assay: chemical genetic growth profiling, strain panel (AID 1159580);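 further: tested at 20 µM; growth read once vehicle control cultures reached saturation at 30 °C; 1 = growth at the plate median or of vehicle wells; lower values mean less growth of the strain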
Settings: growth OD

Measured: normalized growth

COC(=O)C1=C(C)NC(C)=C(C(=O)OCCN(C)Cc2ccccc2)C1c1cccc([N+](=O)[O-])c1 (stereo unspecified)
inactive: S. cerevisiae deletion strains, locus YJR075W, strain HOC1, active compounds read low 0.973 and 0.963 | S. cerevisiae deletion strains, locus YKL009W, strain mrt4, active compounds read low 0.97 | S. cerevisiae deletion strains, locus YKL068W, active compounds read low 0.994 | S. cerevisiae deletion strains, locus YKL085W, strain MDH1 (second series), active compounds read low 0.993 | S. cerevisiae deletion strains, locus YKL085W, strain MDH1, active compounds read low 0.993 | S. cerevisiae deletion strains, locus YKL160W, strain elf1, active compounds read low 0.963 | S. cerevisiae deletion strains, locus YKL190W, strain CNB1, active compounds read low 0.99 | S. cerevisiae deletion strains, locus YKR001C, strain vps1, active compounds read low 1.01 | S. cerevisiae deletion strains, locus YKR026C, strain gcn3, active compounds read low 0.97 | S. cerevisiae deletion strains, locus YKR091W, strain srl3, active compounds read low 0.993 | S. cerevisiae deletion strains, locus YLL001W, strain dnm1, active compounds read low 0.98 | S. cerevisiae deletion strains, locus YLL026W, active compounds read low 0.998 | S. cerevisiae deletion strains, locus YLL041C, strain sdh2, active compounds read low 0.968 | S. cerevisiae deletion strains, locus YLR027C, strain aat2, active compounds read low 0.988 | S. cerevisiae deletion strains, locus YLR039C, strain RIC1, active compounds read low 0.999 | S. cerevisiae deletion strains, locus YLR058C, strain SHM2, active compounds read low 0.963 | S. cerevisiae deletion strains, locus YLR102C, strain apc9, active compounds read low 0.987 | S. cerevisiae deletion strains, locus YLR113W, strain HOG1, active compounds read low 0.93 | S. cerevisiae deletion strains, locus YLR221C, strain rsa3, active compounds read low 0.982 | S. cerevisiae deletion strains, locus YLR258W, strain gsy2, active compounds read low 0.973 | S. cerevisiae deletion strains, locus YLR262C, strain YPT6 (second series), active compounds read low 0.952 | S. cerevisiae deletion strains, locus YLR262C, strain YPT6, active compounds read low 0.947 | S. cerevisiae deletion strains, locus YLR268W, strain sec22, active compounds read low 1 | S. cerevisiae deletion strains, locus YLR320W, strain mms22, active compounds read low 0.986 | S. cerevisiae deletion strains, locus YLR330W, strain CHS5, active compounds read low 0.993 | S. cerevisiae deletion strains, locus YLR342W, strain FKS1 (second series), active compounds read low 0.957 | S. cerevisiae deletion strains, locus YLR342W, strain FKS1, active compounds read low 0.996 | S. cerevisiae deletion strains, locus YLR357W, strain rsc2, active compounds read low 0.965 | S. cerevisiae deletion strains, locus YLR370C, strain arc18, active compounds read low 0.984 | S. cerevisiae deletion strains, locus YLR371W, strain rom2, active compounds read low 0.967 | S. cerevisiae deletion strains, locus YLR384C, strain iki3, active compounds read low 0.98 | S. cerevisiae deletion strains, locus YLR418C, strain cdc73, active compounds read low 0.96 | S. cerevisiae deletion strains, locus YML016C, strain PPZ1, active compounds read low 0.99 | S. cerevisiae deletion strains, locus YML032C, strain rad52, active compounds read low 0.961 | S. cerevisiae deletion strains, locus YML120C, strain ndi1, active compounds read low 1.02 | S. cerevisiae deletion strains, locus YML124C, strain tub3, active compounds read low 0.992 | S. cerevisiae deletion strains, locus YMR058W, strain fet3, active compounds read low 0.993 | S. cerevisiae deletion strains, locus YMR078C, strain ctf18, active compounds read low 0.977 | S. cerevisiae deletion strains, locus YMR125W, strain sto1, active compounds read low 0.978 | S. cerevisiae deletion strains, locus YMR129W, active compounds read low 1 | S. cerevisiae deletion strains, locus YMR205C, strain PFK2, active compounds read low 0.986 | S. cerevisiae deletion strains, locus YMR223W, strain ubp8, active compounds read low 0.978 | S. cerevisiae deletion strains, locus YMR231W, strain pep5, active compounds read low 0.998 | S. cerevisiae deletion strains, locus YMR263W, strain SAP30, active compounds read low 0.988 | S. cerevisiae deletion strains, locus YMR307W, strain GAS1, active compounds read low 0.744 | S. cerevisiae deletion strains, locus YNL067W, strain RPL9B, active compounds read low 0.999 | S. cerevisiae deletion strains, locus YNL071W, strain lat1, active compounds read low 0.97 | S. cerevisiae deletion strains, locus YNL128W, strain TEP1, active compounds read low 0.987 and 1.05 | S. cerevisiae deletion strains, locus YNL153C, strain GIM3, active compounds read low 0.98 | S. cerevisiae deletion strains, locus YNL175C, strain NOP13, active compounds read low 1 | S. cerevisiae deletion strains, locus YNL183C, strain NPR1, active compounds read low 0.923 | S. cerevisiae deletion strains, locus YNL197C, strain WHI3, active compounds read low 1.02 | S. cerevisiae deletion strains, locus YNL209W, strain ssb2, active compounds read low 0.978 | S. cerevisiae deletion strains, locus YNL224C, strain SQS1, active compounds read low 0.993 | S. cerevisiae deletion strains, locus YNL233W, strain BNI4, active compounds read low 0.981 | S. cerevisiae deletion strains, locus YNL248C, strain rpa49, active compounds read low 0.968 | S. cerevisiae deletion strains, locus YNL250W, strain rad50, active compounds read low 0.981 | S. cerevisiae deletion strains, locus YNL271C, strain bni1, active compounds read low 1 | S. cerevisiae deletion strains, locus YNL298W, strain CLA4, active compounds read low 0.996 | S. cerevisiae deletion strains, locus YNL307C, strain MCK1, active compounds read low 0.968 | S. cerevisiae deletion strains, locus YNL322C, strain KRE1 (second series), active compounds read low 0.996 | S. cerevisiae deletion strains, locus YNL322C, strain KRE1, active compounds read low 0.995 | S. cerevisiae deletion strains, locus YNR049C, strain mso1, active compounds read low 0.974 | S. cerevisiae deletion strains, locus YNR052C, strain pop2, active compounds read low 0.999 | S. cerevisiae deletion strains, locus YOL006C, strain TOP1, active compounds read low 1.01 | S. cerevisiae deletion strains, locus YOL012C, strain htz1 0.795 | S. cerevisiae deletion strains, locus YOL147C, strain pex11, active compounds read low 0.99 | S. cerevisiae deletion strains, locus YOR001W, strain rrp6, active compounds read low 0.994 | S. cerevisiae deletion strains, locus YOR061W, strain CKA2, active compounds read low 0.964 | S. cerevisiae deletion strains, locus YOR069W, strain VPS5, active compounds read low 1.01 | S. cerevisiae deletion strains, locus YOR070C, strain gyp1, active compounds read low 0.979 | S. cerevisiae deletion strains, locus YOR080W, strain dia2, active compounds read low 0.979 | S. cerevisiae deletion strains, locus YOR083W, strain WHI5 (second series), active compounds read low 1.01 | S. cerevisiae deletion strains, locus YOR083W, strain WHI5, active compounds read low 1 | S. cerevisiae deletion strains, locus YOR106W, strain vam3, active compounds read low 0.971 | S. cerevisiae deletion strains, locus YOR136W, strain idh2, active compounds read low 0.984 | S. cerevisiae deletion strains, locus YOR144C, strain elg1, active compounds read low 0.999 | S. cerevisiae deletion strains, locus YOR184W, strain ser1, active compounds read low 0.956 | S. cerevisiae deletion strains, locus YOR231W, strain MKK1, active compounds read low 0.969 | S. cerevisiae deletion strains, locus YOR265W, strain rbl2, active compounds read low 0.999 | S. cerevisiae deletion strains, locus YOR270C, strain vph1, active compounds read low 0.939 | S. cerevisiae deletion strains, locus YOR290C, strain snf2, active compounds read low 0.975 | S. cerevisiae deletion strains, locus YOR316C, strain cot1, active compounds read low 0.98 | S. cerevisiae deletion strains, locus YPL051W, strain arl3, active compounds read low 0.979 | S. cerevisiae deletion strains, locus YPL055C, strain LGE1, active compounds read low 0.951 and 0.966 | S. cerevisiae deletion strains, locus YPL078C, strain atp4, active compounds read low 0.995 | S. cerevisiae deletion strains, locus YPL106C, strain sse1, active compounds read low 0.887 | S. cerevisiae deletion strains, locus YPL240C, strain hsp82, active compounds read low 0.985 | S. cerevisiae deletion strains, locus YPL241C, strain CIN2, active compounds read low 0.991 and 0.972 | S. cerevisiae deletion strains, locus YPL256C, strain CLN2, active compounds read low 0.957 | S. cerevisiae deletion strains, locus YPR119W, strain clb2, active compounds read low 0.984 | S. cerevisiae deletion strains, locus YPR141C, strain kar3, active compounds read low 0.982 | S. cerevisiae deletion strains, locus YPR163C, strain tif3, active compounds read low 0.996 | S. cerevisiae deletion strains, locus YPR167C, strain met16, active compounds read low 0.988 | S. cerevisiae deletion strains, strain wtn01, active compounds read low 0.981 | S. cerevisiae strains, strain wild type, active compounds read low 0.998
